# Out of some 310,000 compounds screened, about 14,000 (4.5%) showed an effect of 50% or more. Effects have a minus sign here. The entries come from a sample that favours strong results as a whole.
# Biological target: human ether-à-go-go-related gene (hERG) potassium channel (human, UniProt Q12809)
# Assay: primary screen, population patch clamp on CHO cells stably expressing hERG; higher = less effect of the substance
# 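Further: peak tail current of the secondary pulse compared with the same well before compound.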
# Chain of human ether-à-go-go-related gene (hERG) potassium channel (Q12809 whole entry, looked up): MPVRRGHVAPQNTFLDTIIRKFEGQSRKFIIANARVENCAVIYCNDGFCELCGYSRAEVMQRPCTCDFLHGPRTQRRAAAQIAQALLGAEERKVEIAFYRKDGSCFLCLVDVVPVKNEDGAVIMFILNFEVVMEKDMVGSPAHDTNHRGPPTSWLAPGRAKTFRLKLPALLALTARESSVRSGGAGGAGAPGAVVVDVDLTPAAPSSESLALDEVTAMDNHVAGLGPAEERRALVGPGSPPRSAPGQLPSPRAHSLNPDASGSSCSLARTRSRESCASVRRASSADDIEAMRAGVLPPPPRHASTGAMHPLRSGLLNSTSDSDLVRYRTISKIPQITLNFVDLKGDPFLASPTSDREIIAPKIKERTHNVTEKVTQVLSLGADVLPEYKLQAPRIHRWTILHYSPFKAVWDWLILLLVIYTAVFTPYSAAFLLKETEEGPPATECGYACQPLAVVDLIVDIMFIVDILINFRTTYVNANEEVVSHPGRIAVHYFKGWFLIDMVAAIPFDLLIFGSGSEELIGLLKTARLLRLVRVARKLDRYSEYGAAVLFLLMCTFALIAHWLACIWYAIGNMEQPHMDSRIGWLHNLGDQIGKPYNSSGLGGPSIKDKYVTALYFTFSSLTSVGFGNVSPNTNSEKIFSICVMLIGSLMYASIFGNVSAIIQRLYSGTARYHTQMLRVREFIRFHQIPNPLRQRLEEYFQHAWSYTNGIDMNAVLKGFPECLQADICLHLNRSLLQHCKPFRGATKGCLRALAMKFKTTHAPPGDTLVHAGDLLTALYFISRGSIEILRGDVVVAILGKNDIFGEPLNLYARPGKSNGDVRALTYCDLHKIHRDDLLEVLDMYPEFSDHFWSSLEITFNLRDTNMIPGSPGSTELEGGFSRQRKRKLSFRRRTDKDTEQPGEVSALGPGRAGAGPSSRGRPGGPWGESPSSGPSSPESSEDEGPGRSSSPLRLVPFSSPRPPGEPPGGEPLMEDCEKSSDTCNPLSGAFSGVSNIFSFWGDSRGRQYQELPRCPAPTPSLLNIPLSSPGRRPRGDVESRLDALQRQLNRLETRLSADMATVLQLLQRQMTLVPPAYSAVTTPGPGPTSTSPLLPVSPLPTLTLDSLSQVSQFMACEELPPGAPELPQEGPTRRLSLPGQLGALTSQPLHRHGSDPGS
row,Compound,"hERG current change (%, negative = inhibition) at 10uM [%]"
1,COc1ccc(OC)c(CN2CCN(Cc3cccc4ccccc34)CC2)c1.O=C(O)C(=O)O,-65.2
2,NC(=O)c1c(NC(=O)C2c3ccccc3Oc3ccccc32)sc2c1CCCCC2,6.4
3,Cc1[nH]c2ccc(Br)cc2c(=O)c1CN1CCOCC1,-27.2
4,Cc1cccn2c(=O)c3cc(C(=O)N4COCC4(C)C)sc3nc12,0.269
5,O=C(O)c1ccc2c(c1)OCCOCCOCCOCCOCCO2,-64
6,CC1CCCN(CC(=O)Nc2cccc([N+](=O)[O-])c2)C1 (centres unmarked),-16.7
7,CCOC(=O)C1CCN(CCC(=O)Nc2ccc(C)cc2)CC1,-32.4
8,CN(C)CCCN(C(=O)c1ccc(S(=O)(=O)N(C)C)cc1)c1nc2ccc(F)cc2s1.Cl,-32.9
9,Cc1ccc(C2C=C(c3ccccc3)Nc3ncnn32)cc1 (centres unmarked),-64.7
10,CC1(C)C(/C=C/C=C/C=C/C=C2\N(CCCCS(=O)(=O)[O-])c3ccc4ccccc4c3C2(C)C)=[N+](CCCCS(=O)(=O)[O-])c2ccc3ccccc3c21.[Na+],-15.5
11,Cc1cc(-c2ccccc2)n2ncnc2n1,12.5
12,Cc1ccc(-c2c[n+](CC(=O)Nc3ccccc3)c3n2CCC3)cc1.[Cl-],-27.8
13,CC(C)(C)NC(=O)NC(=O)CN1CCN(Cc2ccccc2)CC1,-1.77
14,Cc1cc(C(=O)N/N=C/c2ccc([N+](=O)[O-])o2)c(C)o1,-7.72
15,Cc1ccc(Cn2c(=N)c(S(=O)(=O)c3ccc(C)cc3)cc3c(=O)n4ccccc4nc32)cc1,17.7
16,Cc1ccccc1N1CCN(C(=O)C2CCC(=O)N(C3CCCC3)C2)CC1 (centres unmarked),-22.5
17,CN(C)S(=O)(=O)c1ccc(C(=O)Nc2nnc(-c3cccs3)o2)cc1,31.7
18,CCOC(=O)c1c(C)n(Cc2ccco2)c2c1cc(O)c1ccccc12,6.11
19,O=c1cc(-c2ccc(O)cc2)oc2cc(O)cc(O)c12,-2.23
20,CCOC(=O)CC(NC(=O)Cc1ccccc1)c1ccccc1Cl (centres unmarked),1.83
21,COc1ccc(C2=NOC(C)(c3nnc(-c4ccccc4)o3)C2)cc1 (centres unmarked),-58.3

row,Compound,"hERG current change (%, negative = inhibition) at 10uM [%]"
1,OC(CN1CCN(c2ccccn2)CC1)Cn1c2ccc(Cl)cc2c2cc(Cl)ccc21 (centres unmarked),0.599
2,C=C(C)[C@@H]1CC=C(CN2CCC(CCOC)(C(=O)OCC)CC2)CC1,-64.7
3,COc1ccc(Cn2nnnc2CN(CCCN2CCOCC2)Cc2cc3cc(OC)ccc3[nH]c2=O)cc1,-42.7
4,COC(=O)c1cc2n(n1)CCN(Cc1ccc(C)cc1)C2=O,1.46
5,O=S(=O)(c1ccc(Cl)cc1)N1CCN(CCc2ccccc2)CC1,-3.7
6,Cc1nn(CC(=O)Nc2ccc(S(=O)(=O)N(C)C)cc2)c(C)c1[N+](=O)[O-],-5.89
7,COc1cccc(N/C(SCc2cccc([N+](=O)[O-])c2)=C(/C#N)C(N)=O)c1,-19.9
8,CCC(=O)N1N=C(c2ccc(NS(C)(=O)=O)cc2)CC1c1ccc(C)cc1 (centres unmarked),-44.7
9,N#C/C(Cn1c[n+](NC(=O)Nc2ccccc2)cn1)=N/O.[Cl-],16.2
10,COc1ccccc1C(=O)NC(=O)COC(=O)C1CC1C (centres unmarked),-3.4
11,O=C(CN1CCN(S(=O)(=O)c2ccc(Cl)cc2)CC1)NC(=O)NC1CCCCC1,-27.7
12,Cc1ccnc(OC(C(=O)O)C(OCCc2ccccc2)(c2ccccc2)c2ccccc2)n1 (centres unmarked),23.2
13,Cc1ccc(C(=O)N2CCN(c3cc(=O)[nH]nc3-c3ccccc3)CC2)cc1,-41.7
14,CCc1cccc(NC(=O)COC(=O)C2CCN(c3ccc(C(F)(F)F)cn3)CC2)c1,-4.68
15,Cc1cccc(N2CCN(C(=O)c3ccc(CNc4c(N5CCC(C)CC5)c(=O)c4=O)cc3)CC2C)c1 (centres unmarked),-10.4
16,COc1ccc(CCNC(=O)COC(=O)C2COc3ccccc3O2)cc1 (centres unmarked),-0.23
17,COc1ccc(NC(=O)c2cc(OC)c(OC)c(OC)c2)cc1S(=O)(=O)N1CCCCC1,15.5
18,CN1CCN(c2ccc([N+](=O)[O-])cc2C(=O)c2ccc(Br)cc2)CC1,-69.5
19,CCOC(=O)Nc1ccc2c(c1)N(C(=O)CN(C)C)c1ccccc1CC2.Cl,-7.94
20,CSc1ncccc1C(=O)N1CCN(S(=O)(=O)c2ccc3ccccc3c2)CC1,-34.9
21,c1cncc(-c2nc(N3CCOCC3)c3ccccc3n2)c1,-17

row,Compound,"hERG current change (%, negative = inhibition) at 10uM [%]"
1,CCN(CC)c1ccc(SS(=O)(=O)O)cc1,9.02
2,CCCCCCS(=O)[C@H]1CS(=O)(=O)C[C@@H]1S(=O)CCCCCC (some centres unmarked),-66.7
3,CCOC(=O)C1(Cc2cccc(F)c2)CCN(Cc2c(C)nn(CC)c2C)CC1,-41.4
4,CCn1c(COc2ccc3c(c2)CCCC3)nnc1SCC(=O)Nc1ccc(C(=O)OC)cc1,5.43
5,Cc1cc(C)c(C#N)c(SCc2nnc(-c3ccccc3)o2)n1,-0.532
6,O=C(N1CCCCCC1)n1c(Cc2ccccc2)nc2ccccc21,-30.5
7,Cc1ccc2nsnc2c1S(=O)(=O)N1CCN(C(=O)C2CCCO2)CC1 (centres unmarked),2.61
8,CN(Cc1ccc(F)cc1)Cc1nc(-c2cnccn2)no1,13.7
9,COCCCNc1cc(C)nc2ccccc12.Cl,-40.3
10,CCOC(=O)c1sc(NC(=S)NC(=O)C2CCCC2)cc1C,7.72
11,O=C(CN1CCCN(S(=O)(=O)c2ccc(Br)s2)CC1)Nc1ccc(Cl)cc1,-28.7
12,CCOC(=O)C1CCCN(C(=O)CS(=O)(=O)Cc2ccccc2)C1 (centres unmarked),15.3
13,COc1ccccc1P(=O)(c1ccccc1)c1ccccc1NC(C)=O (centres unmarked),14.3
14,Cc1nn(C(C)C)c(C)c1CN1CCCC(CCC(=O)NCc2ccccc2F)C1 (centres unmarked),0.286
15,CC(=O)c1ccc(S(=O)(=O)N2CCCC(N(C)CCc3ccccn3)C2)cc1 (centres unmarked),-65.3
16,CC(=O)Nc1ccccc1NC(=O)c1ccc(C)cc1C,23.7
17,CCOc1ccc(CCNC(=O)CN2C(=O)COc3ccc(S(=O)(=O)N4CCOCC4)cc32)cc1,-6.84
18,COc1ccc(Cn2nnc3c(=O)[nH]c(C4CCCN(C(=O)c5ccccc5)C4)nc32)cc1 (centres unmarked),-22.5
19,COC(=O)c1ccc(N2CCN(C)CC2)c(NC(=O)COc2cccc(C)c2)c1,-18.9
20,CN(C)S(=O)(=O)c1ccc(N2CCCC2)c(C(=O)N2CCN(S(=O)(=O)c3cccc(F)c3)CC2)c1,-10.7
21,CSc1cccc(NC(=S)N2CCC(N(C)C3CCCCC3)CC2)c1,-64.4

row,Compound,"hERG current change (%, negative = inhibition) at 10uM [%]"
1,O=C(Nc1cccc(-n2cnnn2)c1)C1CCCN(Cc2cccc(C(F)(F)F)c2)C1 (centres unmarked),-59.8
2,CCC(C)c1ccc(S(=O)(=O)N2CCN(C(C)C(=O)NC3CCCC3)CC2)cc1 (centres unmarked),-79.1
3,C/C(=N\Nc1ccc2nncn2n1)c1ccc(Br)s1,6.83
4,CC1(C)CC(=O)C([N+](=O)[O-])=C(NCCCC(=O)O)C1.O,15
5,COc1ccc(CCNC(=O)CN2CCN(c3ccccc3Cl)CC2)cc1,-19
6,CC(C)C(=O)N1CCN(c2ccccc2NC(=O)c2cccc(Cl)c2)CC1,-69.6
7,COc1ccc(C(=O)N2CCc3cc(OC)c(OC)cc3C2c2ccc(OC)c(OC)c2)cc1 (centres unmarked),-12
8,O=C(Cc1ccccc1)NCC(=O)N/N=C/c1ccc(C(=O)O)cc1,12.3
9,CCOc1ccccc1CN1CCN(Cc2ccon2)CC1CCO (centres unmarked),-42.6
10,O=C(Nc1cccnc1)C1(c2ccccc2)CCCC1,4.11
11,CC(C)n1cc(CN2CCC(C(=O)Nc3cccc(-c4cccc(Cl)c4)c3)CC2)cn1,-85.1
12,CCOc1cccc(/C=C(/C#N)c2nc3ccccc3[nH]2)c1OCC(=O)O,14.1
13,CC(C)(CO)C(O)C(=O)NCCCO (centres unmarked),11.5
14,O=C(NCCc1ccccc1)C1CCN(S(=O)(=O)c2ccc(-c3nn[nH]n3)cc2)CC1,-18.7
15,CCOc1ccccc1NC(=O)COC(=O)c1ccccc1SCC(=O)N1CCCC1,1.65
16,CCOc1ccc(CCNC(=O)c2ccc(CS(=O)Cc3cccc(Cl)c3)o2)cc1 (centres unmarked),-76
17,COc1ccc(CN(C)CC(O)COC(c2ccccc2)c2ccccc2)c(OC)c1OC (centres unmarked),-76.7
18,COc1ccccc1-c1cc(C(=O)NC(C)c2ccccc2)no1 (centres unmarked),9.56
19,CCCCc1c(O)nc(SCC(=O)NCCc2ccc(OC)c(OC)c2)[nH]c1=O,-0.0252
20,COc1ccc(S(=O)(=O)N2CCN(c3ccc(C)cc3C)CC2)cc1OC,5.72
